The text below walks through data of PMC5700166.

The test deals with T1, GST-Aq-NF-kB (Amphimedon queenslandica, UniProt A9Y5G7 2-389).
T1 sequence: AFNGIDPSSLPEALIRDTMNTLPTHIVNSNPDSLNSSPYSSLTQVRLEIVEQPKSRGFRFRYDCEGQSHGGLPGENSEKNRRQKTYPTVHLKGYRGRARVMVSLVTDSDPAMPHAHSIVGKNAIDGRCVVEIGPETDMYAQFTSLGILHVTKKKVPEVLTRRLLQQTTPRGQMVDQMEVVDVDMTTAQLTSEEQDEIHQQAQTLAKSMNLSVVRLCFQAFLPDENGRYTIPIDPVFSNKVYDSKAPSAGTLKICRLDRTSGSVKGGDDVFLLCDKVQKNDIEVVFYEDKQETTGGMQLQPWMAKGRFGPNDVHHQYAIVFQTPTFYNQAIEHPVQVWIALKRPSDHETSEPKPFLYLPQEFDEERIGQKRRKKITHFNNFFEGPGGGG
The test is described as follows: protein-binding microarray (PBM); PBM: ~300 nM protein, 6 mM HEPES pH 7.8, 80 mM KCl, 0.5 mM EDTA, 0.5 mM EGTA, 6% glycerol, 35 ng/ul poly-dIdC, 1% milk, 1 h, room temperature; Ap Aiptasia and Nv Nematostella (sea anemones) / Co Capsaspora / Aq Amphimedon (sponge) / Dm Drosophila / Hu human; RHD is the Rel homology domain; high values mean tight binding. The settings on record: dsDNA, one strand shown.
Regarding “CCGATTAACATCACGGAAGTTCCTGATGTTAATCGGGTCTTGATTCGCTTGACGCTGCTG”, the binding signal came out at 2.56 z-score.
The same measure for “CCGATTAACATCAGAAACTTTCCTGATGTTAATCGGGTCTTGATTCGCTTGACGCTGCTG”: 2.07 z-score.
The same measure for “CCGATTAACATCAAAATTTCCGCTGATGTTAATCGGGTCTTGATTCGCTTGACGCTGCTG”: 1.48 z-score.
As for “CCGATTAACATCAGGAAATGTCCTGATGTTAATCGGGTCTTGATTCGCTTGACGCTGCTG”, the binding signal worked out at 1.67 z-score.
Regarding “CCGATTAACATCAAGGAATCTCCTGATGTTAATCGGGTCTTGATTCGCTTGACGCTGCTG”, the binding signal stood at 1.78 z-score.
The same measure for “CCGATTAACATCAAGGAGTTTCCTGATGTTAATCGGGTCTTGATTCGCTTGACGCTGCTG”: 2.55 z-score; for “CCGATTAACATCACGGCTTTTCCTGATGTTAATCGGGTCTTGATTCGCTTGACGCTGCTG”: 1.72 z-score; for “CCGATTAACATCAGGCATTTCCATGATGTTAATCGGGTCTTGATTCGCTTGACGCTGCTG”: 1.13 z-score.
Turning to “CCGATTAACATCAAAGAATTTCCTGATGTTAATCGGGTCTTGATTCGCTTGACGCTGCTG”, the binding signal is 1.45 z-score.
To “CCGATTAACATCAGGAAATCTCCTGATGTTAATCGGGTCTTGATTCGCTTGACGCTGCTG” belongs 1.25 z-score; to “CCGATTAACATCAAAATTTCCGTTGATGTTAATCGGGTCTTGATTCGCTTGACGCTGCTG”, 1.64 z-score.
For “CCGATTAACATCAGGCAAAACCCTGATGTTAATCGGGTCTTGATTCGCTTGACGCTGCTG”, the binding signal came to 3.28 z-score.
To “CCGATTAACATCACGGAATGTCCTGATGTTAATCGGGTCTTGATTCGCTTGACGCTGCTG” belongs 1.82 z-score.
The same measure for “CCGATTAACATCAGGAATAGCCCTGATGTTAATCGGGTCTTGATTCGCTTGACGCTGCTG”: 1.9 z-score.
“CCGATTAACATCAGAGAAATTCCTGATGTTAATCGGGTCTTGATTCGCTTGACGCTGCTG” came in with a binding signal of 1.65 z-score.
In turn, “CCGATTAACATCACGGAGTTTCCTGATGTTAATCGGGTCTTGATTCGCTTGACGCTGCTG” displayed a binding signal of 3.34 z-score.
Sequence “CCGATTAACATCACGGAATATCCTGATGTTAATCGGGTCTTGATTCGCTTGACGCTGCTG” registered a binding signal of 1.48 z-score.
In turn, “CCGATTAACATCAGGAGTTGCCCTGATGTTAATCGGGTCTTGATTCGCTTGACGCTGCTG” yielded a binding signal of 3.13 z-score.
In turn, “CCGATTAACATCAGGAACTGCCCTGATGTTAATCGGGTCTTGATTCGCTTGACGCTGCTG” came in with a binding signal of 2.36 z-score.
For the sequence “CCGATTAACATCACGGAAAATTCTGATGTTAATCGGGTCTTGATTCGCTTGACGCTGCTG”, the binding signal was found to be 1.15 z-score.
To “CCGATTAACATCACGGATATTCCTGATGTTAATCGGGTCTTGATTCGCTTGACGCTGCTG” belongs 1.34 z-score; to “CCGATTAACATCAGAGAATTTCCTGATGTTAATCGGGTCTTGATTCGCTTGACGCTGCTG”, 1.55 z-score; to “CCGATTAACATCAAAAATATTCCTGATGTTAATCGGGTCTTGATTCGCTTGACGCTGCTG”, 1 z-score.
To “CCGATTAACATCAAGAAATTCCTTGATGTTAATCGGGTCTTGATTCGCTTGACGCTGCTG” belongs 1.02 z-score; to “CCGATTAACATCAGGAAAACTCCTGATGTTAATCGGGTCTTGATTCGCTTGACGCTGCTG”, 1.4 z-score; to “CCGATTAACATCAAGGAAAAGCCTGATGTTAATCGGGTCTTGATTCGCTTGACGCTGCTG”, 1.11 z-score.
To “CCGATTAACATCAAGATCCCTTGTGATGTTAATCGGGTCTTGATTCGCTTGACGCTGCTG” belongs 1.08 z-score; to “CCGATTAACATCAGGATATGCCCTGATGTTAATCGGGTCTTGATTCGCTTGACGCTGCTG”, 1.7 z-score; to “CCGATTAACATCAGGAAATATCCTGATGTTAATCGGGTCTTGATTCGCTTGACGCTGCTG”, 1.24 z-score.
“CCGATTAACATCAGGAAAGTTCCTGATGTTAATCGGGTCTTGATTCGCTTGACGCTGCTG” yielded a binding signal of 1.9 z-score.
In turn, “CCGATTAACATCAAGGAAGTTCCTGATGTTAATCGGGTCTTGATTCGCTTGACGCTGCTG” displayed a binding signal of 2.07 z-score.
In turn, “CCGATTAACATCACGGCAATTCCTGATGTTAATCGGGTCTTGATTCGCTTGACGCTGCTG” had a binding signal of 1.38 z-score.
To “CCGATTAACATCACGGAAAAGCCTGATGTTAATCGGGTCTTGATTCGCTTGACGCTGCTG” belongs 1.34 z-score; to “CCGATTAACATCACGGACTGTCCTGATGTTAATCGGGTCTTGATTCGCTTGACGCTGCTG”, 2.22 z-score; to “CCGATTAACATCACGAAATTTCCTGATGTTAATCGGGTCTTGATTCGCTTGACGCTGCTG”, 1.65 z-score.
The same measure for “CCGATTAACATCACGGATTTTCCTGATGTTAATCGGGTCTTGATTCGCTTGACGCTGCTG”: 3.35 z-score; for “CCGATTAACATCACGGATTGCCCTGATGTTAATCGGGTCTTGATTCGCTTGACGCTGCTG”: 1.2 z-score.
In turn, “CCGATTAACATCAGCAAAATTCCTGATGTTAATCGGGTCTTGATTCGCTTGACGCTGCTG” came in with a binding signal of 1.04 z-score.
“CCGATTAACATCAAGGATTGCCCTGATGTTAATCGGGTCTTGATTCGCTTGACGCTGCTG”: the binding signal amounted to 1.51 z-score.
